# Reference: PubChem BioAssay (Tox21)
# Results filed as inconclusive are left out. Active and inactive are the calls of the source. Calls follow the shape of the dose curve; as a rule, active = well fitted cell-killing curve with a large enough effect in the repeat runs; inconclusive = weak or mixed curves; inactive = no such curve, though single readings can be large or run the other way.
# Assay: qHTS assay to identify small molecule antagonists of the peroxisome proliferator-activated receptor delta (PPARd) signaling pathway - cell viability counter screen (AID 743213); also: nearly all actives have a fitted effect of over 50% in size
# Conditions: PPARd-bla HEK293H viability, CellTiter-Glo luminescence, 17 h; series mostly up to 62 µM; viability change, negative = cytotoxic: at the top concentration
# Source text: U.S. Tox21 Program National Center for Advancing Translational Sciences [NCATS] NIH Chemical Genomics Center [NCGC] U.S. Environmental Protection Agency [EPA] National Institutes of Environmental Health Sciences [NIEHS] National Toxicology Program [NTP] U.S. Food and Drug Administration [FDA] Tox21 Assay Overview: The peroxisome proliferator-activated receptors (PPARs) are lipid-activated transcription factors of the nuclear receptor superfamily with three distinct subtypes namely PPAR alpha, PPAR delta (PPARd) and PPAR gamma. All these subtypes heterodimerizes with Retinoid X receptor (RXR) and have different physiological functions. […] To identify the compounds that inhibit PPAR-delta signaling, GeneBLAzer PPAR delta UAS-bla HEK293H cell line (Invitrogen, Carlsbad, CA, USA) containing a beta-lactamase reporter gene under the control of an Upstream Activator Sequence (UAS) was used to screen the Tox21 compound library. The cytotoxicity of the Tox21 compound library against the PPARd-bla cell line was tested in parallel by measuring the cell viability using CellTiter-Glo assay (Promega, Madison, WI) in the same wells.
# Tox21 Assay Protocol Summary: PPARd-bla cells were dispensed at 3000 cells/5uL/well in 1536-well black wall/clear bottom plates using a Multidrop Combi (Thermo Fisher Scientific, Waltham, MA) dispenser. After the assay plates were incubated at 37 C and 5% CO2 for 5 h, 23 nL of compounds dissolved in DMSO, positive controls or DMSO only was transferred to the assay plate by a Pintool station (Kalypsys, San Diego, CA), followed by addition of 1ul L165041 (300 nM, final concentration in the wells). The assay plates were incubated at 37 C for 17 h, and then 1 uL of LiveBLAzerTM B/G FRET substrate was added using a Bioraptr Flying Reagent Dispenser (FRD) workstation (Beckman Coulter, Indianapolis, IN, USA). The assay plates were incubated at room temperature for 2 h and fluorescence intensity was measured by an Envision plate reader (PerkinElmer, Shelton, CT). For cell viability readout that measures cytotoxicity, 3 ul/well of CellTiter-Glo reagent was added into the assay plates using a Bioraptr FRD. After 30 min incubation at room temperature, the luminescence intensity in the plates was measured using a ViewLux plate reader (PerkinElmer).
# % is scaled to controls: 0 for no effect and ±100 for the full control effect.
row,Structure (SMILES),"viability change, negative = cytotoxic"
1,CCS(=O)(=O)CCSP(=O)(OC)OC,-1.51% (inactive)
2,O=C1OC(c2ccc(O)c(S(=O)(=O)O)c2)(c2ccc(O)c(S(=O)(=O)O)c2)c2c(Br)c(Br)c(Br)c(Br)c21,13.5% (inactive)
3,CCOP(=S)(OCC)SCSP(=S)(OCC)OCC,17.8% (inactive)
4,O=C(Nc1ccccc1)c1ccccc1I,-5.35% (inactive)
5,c1coc(-c2nc3ccccc3[nH]2)c1,-0.426% (inactive)
6,c1ccc(N2CCNCC2)cc1,-2.7% (inactive)
7,COC(=O)COc1ccc(Cl)cc1Cl,-18.5% (inactive)
8,Clc1cccc(N2CCNCC2)c1,4.25% (inactive)
9,N#Cc1c(Cl)cccc1Cl,9.56% (inactive)
10,O=C1CN2CCOC2(c2ccccc2Cl)c2cc(Cl)ccc2N1 (stereo not given),5.43% (inactive)
11,NC(=S)C(N)=S,-14.7% (inactive)
12,CC1(C)COP(Oc2ccccc2)OC1,-16.8% (inactive)
13,Cc1coc2c1CCC(C)C2 (stereo not given),1.33% [at 80.4 µM] (inactive)
14,N#Cc1ccncc1,16.1% [at 80.4 µM] (inactive)
15,C[N+](C)=CCl,3.02% (inactive)
16,CC1=NNC(=O)N(/N=C/c2cccnc2)C1,2.23% (inactive)
17,CCOP(=S)(OCC)Oc1ncn(-c2ccccc2)n1,-8.46% (inactive)
18,O=C(O)c1cccc(Cl)c1,-5.91% (inactive)
19,CCC(C)n1c(=O)[nH]c(C)c(Br)c1=O (stereo not given),25.4% (inactive)
20,COC(=O)c1ccccc1S(=O)(=O)NC(=O)N(C)c1nc(C)nc(OC)n1,28.4% [at 80.4 µM] (inactive)

row,Structure (SMILES),"viability change, negative = cytotoxic"
1,CN(C)CCc1ccc(O)cc1,0.362% (inactive)
2,CCCCC(=O)Cl,7.54% [at 80.4 µM] (inactive)
3,CC1COC2(c3ccccc3Cl)c3cc(Cl)ccc3NC(=O)CN12 (stereo not given),2.88% (inactive)
4,O=[N+]([O-])c1cccc(O)c1,-14.2% [at 80.4 µM] (inactive)
5,CN(N=O)C(N)=O,-19.8% (inactive)
6,COP(=S)(OC)Oc1c(Cl)cc(C)cc1Cl,2.63% (inactive)
7,O=C1OC(=O)C2C1C1(Cl)C(Cl)=C(Cl)C2(Cl)C1(Cl)Cl (stereo not given),-13.7% [at 80.4 µM] (inactive)
8,ClCC(Cl)(Cl)Cl,-4.64% [at 80.4 µM] (inactive)
9,CC1=C(C(=O)O)N2C(=O)[C@@H](N)[C@H]2SC1,-7.71% [at 28.9 µM] (inactive)
10,O=P(O)(Oc1ccccc1)Oc1ccccc1,3.78% (inactive)
11,CC(=O)CC(c1ccc(Cl)cc1)c1c(O)c2ccccc2oc1=O (stereo not given),-0.912% [at 80.4 µM] (inactive)
12,N#CCBr,3.31% [at 80.4 µM] (inactive)
13,COc1cc(OC)nc(NC(=O)NS(=O)(=O)c2ncccc2C(=O)N(C)C)n1,-2.31% (inactive)
14,OCCBr,-0.863% (inactive)
15,O=C(Nc1ccccc1)N(Cc1ccc(Cl)cc1)C1CCCC1,-21.2% (inactive)
16,COc1cc(OC)nc(NC(=O)NS(=O)(=O)c2ncccc2OCC(F)(F)F)n1,3.88% (inactive)
17,CC(=O)Nc1cc([As](=O)(O)O)ccc1O,8.12% (inactive)
18,COc1cc(OC)nc(Sc2cccc(Cl)c2C(=O)O)n1,7.49% (inactive)
19,NC(=O)c1cc([N+](=O)[O-])cc([N+](=O)[O-])c1,5.24% (inactive)
20,OC(c1ccc(F)cc1)(c1cncnc1)c1ccccc1Cl (stereo not given),20.9% (inactive)
